Results reported in PubChem BioAssay AID1159580 (chemical genetic matrix, 2015).
About 2,000 (36%) of roughly 5,500 compounds were called active. About 18% were inconclusive and are not listed. Rule as the data show it: active = normalized growth mostly below about 0.91 (no sharp cut-off); inconclusive = no clear call, values can overlap the other calls; inactive = mostly above about 0.92. Some of the results follow.

Assay: chemical genetic growth profiling, strain panel (AID 1159580);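 also: tested at 20 µM; growth read once vehicle control cultures reached saturation at 30 °C; 1 = growth at the plate median or of vehicle wells; lower values mean less growth of the strain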
Conditions: growth OD

Measured: normalized growth

NNC(=O)c1ccncc1
inactive: S. cerevisiae deletion strains, locus YJR075W, strain HOC1, active compounds read low 1.01 | S. cerevisiae deletion strains, locus YKL009W, strain mrt4, active compounds read low 0.98 | S. cerevisiae deletion strains, locus YKL068W, active compounds read low 0.992 | S. cerevisiae deletion strains, locus YKL085W, strain MDH1 (second series), active compounds read low 0.991 | S. cerevisiae deletion strains, locus YKL085W, strain MDH1, active compounds read low 0.991 | S. cerevisiae deletion strains, locus YKL160W, strain elf1, active compounds read low 1.04 | S. cerevisiae deletion strains, locus YKL190W, strain CNB1, active compounds read low 0.992 | S. cerevisiae deletion strains, locus YKR001C, strain vps1, active compounds read low 0.993 | S. cerevisiae deletion strains, locus YKR026C, strain gcn3, active compounds read low 1.01 | S. cerevisiae deletion strains, locus YKR091W, strain srl3, active compounds read low 1 | S. cerevisiae deletion strains, locus YLL001W, strain dnm1, active compounds read low 1.03 | S. cerevisiae deletion strains, locus YLL026W, active compounds read low 1.03 | S. cerevisiae deletion strains, locus YLL041C, strain sdh2, active compounds read low 1 | S. cerevisiae deletion strains, locus YLR027C, strain aat2, active compounds read low 1.03 | S. cerevisiae deletion strains, locus YLR039C, strain RIC1, active compounds read low 1.05 | S. cerevisiae deletion strains, locus YLR058C, strain SHM2, active compounds read low 1.01 | S. cerevisiae deletion strains, locus YLR102C, strain apc9, active compounds read low 0.998 | S. cerevisiae deletion strains, locus YLR113W, strain HOG1, active compounds read low 1.01 | S. cerevisiae deletion strains, locus YLR221C, strain rsa3, active compounds read low 0.986 | S. cerevisiae deletion strains, locus YLR258W, strain gsy2, active compounds read low 0.99 | S. cerevisiae deletion strains, locus YLR262C, strain YPT6 (second series), active compounds read low 1.03 | S. cerevisiae deletion strains, locus YLR262C, strain YPT6, active compounds read low 1.01 | S. cerevisiae deletion strains, locus YLR268W, strain sec22, active compounds read low 0.991 | S. cerevisiae deletion strains, locus YLR320W, strain mms22, active compounds read low 0.986 | S. cerevisiae deletion strains, locus YLR330W, strain CHS5, active compounds read low 1.01 | S. cerevisiae deletion strains, locus YLR342W, strain FKS1 (second series), active compounds read low 1.01 | S. cerevisiae deletion strains, locus YLR342W, strain FKS1, active compounds read low 1.02 | S. cerevisiae deletion strains, locus YLR357W, strain rsc2, active compounds read low 0.998 | S. cerevisiae deletion strains, locus YLR370C, strain arc18, active compounds read low 1.02 | S. cerevisiae deletion strains, locus YLR371W, strain rom2, active compounds read low 0.988 | S. cerevisiae deletion strains, locus YLR384C, strain iki3, active compounds read low 1.01 | S. cerevisiae deletion strains, locus YLR418C, strain cdc73, active compounds read low 0.964 | S. cerevisiae deletion strains, locus YML016C, strain PPZ1, active compounds read low 1.01 | S. cerevisiae deletion strains, locus YML032C, strain rad52, active compounds read low 0.995 | S. cerevisiae deletion strains, locus YML120C, strain ndi1, active compounds read low 1.06 | S. cerevisiae deletion strains, locus YML124C, strain tub3, active compounds read low 0.988 | S. cerevisiae deletion strains, locus YMR058W, strain fet3, active compounds read low 1.04 | S. cerevisiae deletion strains, locus YMR078C, strain ctf18, active compounds read low 1 | S. cerevisiae deletion strains, locus YMR125W, strain sto1, active compounds read low 1.02 | S. cerevisiae deletion strains, locus YMR129W, active compounds read low 1 | S. cerevisiae deletion strains, locus YMR205C, strain PFK2, active compounds read low 1.03 | S. cerevisiae deletion strains, locus YMR223W, strain ubp8, active compounds read low 0.974 | S. cerevisiae deletion strains, locus YMR231W, strain pep5, active compounds read low 0.995 | S. cerevisiae deletion strains, locus YMR307W, strain GAS1, active compounds read low 0.997 | S. cerevisiae deletion strains, locus YNL067W, strain RPL9B, active compounds read low 0.996 | S. cerevisiae deletion strains, locus YNL071W, strain lat1, active compounds read low 0.996 | S. cerevisiae deletion strains, locus YNL153C, strain GIM3, active compounds read low 1.01 | S. cerevisiae deletion strains, locus YNL183C, strain NPR1, active compounds read low 0.948 | S. cerevisiae deletion strains, locus YNL209W, strain ssb2, active compounds read low 1 | S. cerevisiae deletion strains, locus YNL233W, strain BNI4, active compounds read low 1.01 | S. cerevisiae deletion strains, locus YNL248C, strain rpa49, active compounds read low 0.988 | S. cerevisiae deletion strains, locus YNL250W, strain rad50, active compounds read low 0.977 | S. cerevisiae deletion strains, locus YNL271C, strain bni1, active compounds read low 0.985 | S. cerevisiae deletion strains, locus YNL298W, strain CLA4, active compounds read low 0.986 | S. cerevisiae deletion strains, locus YNL307C, strain MCK1, active compounds read low 0.995 | S. cerevisiae deletion strains, locus YNL322C, strain KRE1 (second series), active compounds read low 1.02 | S. cerevisiae deletion strains, locus YNR049C, strain mso1, active compounds read low 1.01 | S. cerevisiae deletion strains, locus YNR052C, strain pop2, active compounds read low 1 | S. cerevisiae deletion strains, locus YOL012C, strain htz1 0.873 | S. cerevisiae deletion strains, locus YOL147C, strain pex11, active compounds read low 0.994 | S. cerevisiae deletion strains, locus YOR001W, strain rrp6, active compounds read low 1.03 | S. cerevisiae deletion strains, locus YOR061W, strain CKA2, active compounds read low 1.02 | S. cerevisiae deletion strains, locus YOR069W, strain VPS5, active compounds read low 1 | S. cerevisiae deletion strains, locus YOR070C, strain gyp1, active compounds read low 1 | S. cerevisiae deletion strains, locus YOR080W, strain dia2, active compounds read low 1.01 | S. cerevisiae deletion strains, locus YOR083W, strain WHI5, active compounds read low 1 | S. cerevisiae deletion strains, locus YOR106W, strain vam3, active compounds read low 1.04 | S. cerevisiae deletion strains, locus YOR136W, strain idh2, active compounds read low 0.998 | S. cerevisiae deletion strains, locus YOR144C, strain elg1, active compounds read low 0.994 | S. cerevisiae deletion strains, locus YOR184W, strain ser1, active compounds read low 0.981 | S. cerevisiae deletion strains, locus YOR231W, strain MKK1, active compounds read low 0.992 | S. cerevisiae deletion strains, locus YOR265W, strain rbl2, active compounds read low 1.01 | S. cerevisiae deletion strains, locus YOR270C, strain vph1, active compounds read low 1 | S. cerevisiae deletion strains, locus YOR290C, strain snf2, active compounds read low 0.965 | S. cerevisiae deletion strains, locus YOR316C, strain cot1, active compounds read low 0.997 | S. cerevisiae deletion strains, locus YPL051W, strain arl3, active compounds read low 1.02 | S. cerevisiae deletion strains, locus YPL055C, strain LGE1, active compounds read low 1.01 | S. cerevisiae deletion strains, locus YPL078C, strain atp4, active compounds read low 1.06 | S. cerevisiae deletion strains, locus YPL106C, strain sse1, active compounds read low 1.01 | S. cerevisiae deletion strains, locus YPL240C, strain hsp82, active compounds read low 1.02 | S. cerevisiae deletion strains, locus YPL256C, strain CLN2, active compounds read low 0.966 | S. cerevisiae deletion strains, locus YPR119W, strain clb2, active compounds read low 0.987 | S. cerevisiae deletion strains, locus YPR141C, strain kar3, active compounds read low 0.99 | S. cerevisiae deletion strains, locus YPR163C, strain tif3, active compounds read low 0.987 | S. cerevisiae deletion strains, locus YPR167C, strain met16, active compounds read low 0.981 | S. cerevisiae deletion strains, strain wtn01, active compounds read low 0.98 | S. cerevisiae strains, strain wild type, active compounds read low 1
